PLCg1 inh = inhibitors of human phospholipase C gamma1; hit rate 0.84% among 370,000; purified PLC-gamma1, fluorogenic substrate, fluorescence; inhibition, % at 12.2 µM; in the data active means inhibition above about 9.5%
PLC-beta3 inh = inhibitors of human phospholipase C beta3 | Q01970 | Purified PLC-beta3, fluorogenic substrate, fluorescence | inhibition, % at 12.2 µM | hit rate 0.18% among 370,000 | AID 720704; in the data active means inhibition above about 11%;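 further: 0% = median of compound wells on plate and 100% = full blocker control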
KLK7 zymogen act = proKLK7 (human) activation, primary screen. purified proKLK7, EDANS-DABCYL substrate fluorescence; 100% is mature enzyme control, 0% vehicle. activation, % at 7 µM. hit rate 0.9% among 370,000. AID 652039;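 active means activation above the mean of all tested compounds plus 3 SD, computed per campaign excluding outliers beyond control limits, cut at about 13% in these data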
ADAM17 inh = inhibits human ADAM17; P78536; hit rate 0.83% among 370,000; recombinant ADAM17, EDANS/DABCYL FRET peptide cleavage; inhibition, % at 6.95 µM;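 active means inhibition above the mean of compounds lying between control limits plus 3 SD, set per campaign, cut at about 8.5% in these data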;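 further: 0% = DMSO-only wells as the low control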
Target sequence (P78536 215-824 limits assumed): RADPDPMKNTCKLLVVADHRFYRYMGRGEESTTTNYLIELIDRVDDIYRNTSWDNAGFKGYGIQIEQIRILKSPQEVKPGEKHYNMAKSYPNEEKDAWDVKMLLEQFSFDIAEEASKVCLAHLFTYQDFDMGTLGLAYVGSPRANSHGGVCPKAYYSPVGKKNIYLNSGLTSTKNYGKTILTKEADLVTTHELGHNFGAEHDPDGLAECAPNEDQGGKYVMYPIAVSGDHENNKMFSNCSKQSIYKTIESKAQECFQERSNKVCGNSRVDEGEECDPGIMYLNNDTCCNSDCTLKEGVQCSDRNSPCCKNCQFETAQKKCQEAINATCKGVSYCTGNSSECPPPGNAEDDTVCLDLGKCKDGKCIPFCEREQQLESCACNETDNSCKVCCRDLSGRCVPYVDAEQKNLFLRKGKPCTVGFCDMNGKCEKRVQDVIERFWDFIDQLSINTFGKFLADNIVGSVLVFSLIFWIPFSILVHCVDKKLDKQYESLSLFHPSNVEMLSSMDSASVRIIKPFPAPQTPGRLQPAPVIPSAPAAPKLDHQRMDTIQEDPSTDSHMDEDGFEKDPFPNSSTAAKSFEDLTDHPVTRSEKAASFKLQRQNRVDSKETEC
ADAM10 inh = inhibitors of human ADAM10. O14672. recombinant ADAM10, EDANS/DABCYL FRET peptide cleavage, 3 h. inhibition, % at 7 µM. hit rate 0.62% among 370,000;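 active means inhibition above a per-campaign cutoff equal to the mean of compounds falling between control-based bounds plus 3 SD, cut at about 20% in these data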;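 further: 0% = DMSO wells while the 100% control is not disclosed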
proKLK7 act conf = confirmation of human kallikrein-7 zymogen activators; shares compounds with KLK7 zymogen act; purified proKLK7, EDANS-DABCYL substrate fluorescence; scaled: vehicle 0, mature enzyme 100; activation, % at 7 µM; hit rate 68% among 3,200;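 active means activation, as change over the incubation, above the mean of all tested compounds plus 3 SD, cut at about 13% in these data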
EDANS interfere = counter-screen for kallikrein-7 activators: EDANS-DABCYL optical interference; shares compounds with KLK7 zymogen act; hit rate 80% among 3,200; AID 686952; EDANS-DABCYL substrate fluorescence interference, no enzyme, 4 h; solvent 0%, active enzyme control 100%; activation, % at 7 µM;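 active means activation above the all-compound mean plus 3 SD, ignoring values outside control-based bounds, cut at about 4.8% in these data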;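 further: value is the 4 h activation minus the activation read at time zero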
Numbers without * were called inactive. Only some compounds are listed: those with a hit (about 2.9% of all), similar ones and a draw of the others.

Screening CCOC(=O)[C@]12CCCC=C1N(Cc1ccc(OC)cc1)C(=O)[C@@H]2CC(=O)NCc1ccccc1 returned PLCg1 inh 0.6, PLC-beta3 inh 1.0, KLK7 zymogen act -0.4, ADAM17 inh -2.7 and ADAM10 inh 1.9.
`N#C/C(=C\c1ccc[nH]1)C(=O)Nc1ccccc1F` gave PLCg1 inh 0.9, PLC-beta3 inh -1.2, KLK7 zymogen act -0.3, ADAM17 inh -0.4 and ADAM10 inh -11.6.
For O=C1CC(N(O)c2ccccc2)C(=O)N1c1ccc(Cl)c(Cl)c1 (stereo not drawn) the results were PLCg1 inh -12.7, PLC-beta3 inh -27.2, KLK7 zymogen act 33.9*, ADAM17 inh -2.1, ADAM10 inh -24.5, proKLK7 act conf 459.4* and EDANS interfere 467.3*.
COc1ccc(OC)c(/C=C/C(=O)OCC(=O)N2CCCCC2)c1 was read as PLCg1 inh inactive, PLC-beta3 inh inactive, KLK7 zymogen act 22.1*, ADAM17 inh -43.5, ADAM10 inh -156.8, proKLK7 act conf 14.2* and EDANS interfere 13.7*.
Screening Cc1cccn2c(=O)c3cc(C(=O)NCc4ccco4)c(=N)n(C(C)C)c3nc12 returned PLCg1 inh -184.4, PLC-beta3 inh -221.0, KLK7 zymogen act 26.0*, ADAM17 inh -317.2, ADAM10 inh inactive, proKLK7 act conf 6.5 and EDANS interfere 3.9.
COC(=O)C1=C(C)N(Cc2cccc(C(F)(F)F)c2)C(=NCc2ccc(OC)cc2)NC1c1ccccc1C(F)(F)F (stereo not drawn) was read as PLCg1 inh 2.1, PLC-beta3 inh 2.1, KLK7 zymogen act 0.0, ADAM17 inh 3.2 and ADAM10 inh 3.2.
CCN1CCN(c2ccc(N3CCN(C(=O)c4ccc(Br)o4)CC3)nn2)CC1 was read as PLCg1 inh -121.8, PLC-beta3 inh -152.2, KLK7 zymogen act 19.3*, ADAM17 inh -69.0, ADAM10 inh -278.7, proKLK7 act conf 6.4 and EDANS interfere 4.4*.
`COc1cccc(N2CC(=O)N(NC(=O)CSc3nc(C)cc(C)c3C#N)CC2=O)c1` gave PLCg1 inh -145.1, PLC-beta3 inh -271.0, KLK7 zymogen act 71.0*, ADAM17 inh -31.2, ADAM10 inh -107.1, proKLK7 act conf 42.4* and EDANS interfere 45.2*.
For Cc1ccc(S(=O)(=O)NCc2ccccc2)cc1 the results were PLCg1 inh -1.7, PLC-beta3 inh -7.1, KLK7 zymogen act -0.2, ADAM17 inh -0.5 and ADAM10 inh -0.3.
For O=C(O)c1cc(N=Cc2c(O)c3ccccc3oc2=O)ccc1O the results were PLCg1 inh inactive, PLC-beta3 inh inactive, KLK7 zymogen act 149.6*, ADAM17 inh -33.5, ADAM10 inh -91.6, proKLK7 act conf 398.3* and EDANS interfere 354.6*.
For CCOc1ccc(-n2c(COc3ccc(C)cc3)nnc2SCC(=O)c2ccc3ccccc3c2)cc1 the results were PLCg1 inh -4.8, PLC-beta3 inh -5.9, KLK7 zymogen act -0.3, ADAM17 inh 5.3 and ADAM10 inh 5.3.
Screening Cc1cccn2c(=O)c3cc(C(=O)NCc4cccnc4)c(=N)n(C(C)C)c3nc12 returned PLCg1 inh inactive, PLC-beta3 inh inactive, KLK7 zymogen act 134.3*, ADAM17 inh inactive, ADAM10 inh inactive, proKLK7 act conf 50.8* and EDANS interfere 67.1*.
`COCCNC(=O)c1cc2cc3ccc(OC)cc3nc2o1` gave PLCg1 inh inactive, PLC-beta3 inh inactive, KLK7 zymogen act 34.8*, ADAM17 inh inactive, ADAM10 inh inactive, proKLK7 act conf 67.3* and EDANS interfere 78.1*.
Screening CCCCCCC12C(=Cc3cc4c(cc31)OCCO4)c1cc(OC)c(OC)cc1C(CC(=O)O)N2C(=O)OC (stereo not drawn) returned PLCg1 inh -333.3, PLC-beta3 inh -434.4, KLK7 zymogen act 1.1, ADAM17 inh -381.1 and ADAM10 inh inactive.
Screening COc1ccc(OC)c(/C=N/NC(=O)c2cc[n+](Cc3ccccc3)cc2)c1 returned PLCg1 inh -36.5, PLC-beta3 inh -33.1, KLK7 zymogen act 45.3*, ADAM17 inh -9.1, ADAM10 inh -29.4, proKLK7 act conf 79.3* and EDANS interfere 81.1*.
Screening CC(C)C(=O)Nc1ccc(-c2nc3ncccc3o2)cc1 returned PLCg1 inh -128.4, PLC-beta3 inh -144.4, KLK7 zymogen act 14.4*, ADAM17 inh -420.2, ADAM10 inh inactive, proKLK7 act conf 7.5 and EDANS interfere 6.6*.
`Nc1[nH]c(C(=O)c2ccccc2)c(-c2cccc3ccccc23)c1C(=O)NCc1ccc(Cl)cc1Cl` gave PLCg1 inh -4.7, PLC-beta3 inh -3.9, KLK7 zymogen act 0.2, ADAM17 inh -5.0 and ADAM10 inh -11.3.
C=CCN=C1NC(c2ccccc2)C(C(=O)OC)=C(C)N1Cc1cccc(C(F)(F)F)c1 (stereo not drawn) was read as PLCg1 inh -0.7, PLC-beta3 inh -1.1, KLK7 zymogen act 0.2, ADAM17 inh -5.6 and ADAM10 inh -9.2.
Screening Cc1cnc(-c2nnc(N(C)C(=O)C3CCOC3)s2)cn1 (stereo not drawn) returned PLCg1 inh -24.1, PLC-beta3 inh -32.2, KLK7 zymogen act 31.3*, ADAM17 inh -39.6, ADAM10 inh -122.4, proKLK7 act conf 43.2* and EDANS interfere 45.7*.
For CC(C)CC1NC(=O)c2ccccc2-n2c1nc1ccc(F)cc1c2=O (stereo not drawn) the results were PLCg1 inh -0.8, PLC-beta3 inh 4.9, KLK7 zymogen act 0.3, ADAM17 inh -2.1 and ADAM10 inh 7.0.
Cc1cc(=O)oc2c(CN3CCOCC3)c(O)ccc12 was read as PLCg1 inh inactive, PLC-beta3 inh inactive, KLK7 zymogen act 99.5*, ADAM17 inh inactive, ADAM10 inh inactive, proKLK7 act conf 74.1* and EDANS interfere 64.8*.
For Cc1cc(-c2nc3ncccc3o2)ccc1N the results were PLCg1 inh inactive, PLC-beta3 inh inactive, KLK7 zymogen act 40.2*, ADAM17 inh inactive, ADAM10 inh inactive, proKLK7 act conf 66.9* and EDANS interfere 67.3*.
`CCOC(=O)[C@@]12CCCC=C1N(CCc1ccc(Cl)cc1)C(=O)[C@H]2CC(=O)NCc1ccc(C)o1` gave PLCg1 inh 4.1, PLC-beta3 inh 2.3, KLK7 zymogen act 0.4, ADAM17 inh 3.5 and ADAM10 inh 5.7.
For N=C1/C(=C\c2coc3ccccc3c2=O)C(=O)N=C2SC=CN12 the results were PLCg1 inh -97.4, PLC-beta3 inh -154.6, KLK7 zymogen act 23.0*, ADAM17 inh -19.3, ADAM10 inh -32.9, proKLK7 act conf 32.6* and EDANS interfere 31.7*.
Screening Cc1c(C(=O)NCc2ccc3c(c2)OCCO3)sc(=O)n1Cc1ccc2c(c1)OCO2 returned PLCg1 inh -3.2, PLC-beta3 inh -2.7, KLK7 zymogen act 0.1, ADAM17 inh 1.9 and ADAM10 inh -1.7.
`COc1ccc(S[C@]2(C(=O)N3CCN(C(C)=O)CC3)CC(=O)N(C(=O)C3CC3)[C@@H]2c2ccc(OC)cc2)cc1` gave PLCg1 inh -1.0, PLC-beta3 inh -1.0, KLK7 zymogen act 0.5, ADAM17 inh -0.8 and ADAM10 inh -4.1.
